Measured values from article PMC5540273 (PLoS ONE, 2017).

Columns and labels:
Conditions in all cases: concentration: 1 μM, replicates: in singlicate; n = 1
CSK = tested on: CSK
CSNK1A1L = tested on: CSNK1A1L
CSNK1A1 = tested on: CSNK1A1
CSNK1D = tested on: CSNK1D
CSNK1E = tested on: CSNK1E
CSNK1G1 = tested on: CSNK1G1
CSNK1G2 = tested on: CSNK1G2
CSNK1G3 = tested on: CSNK1G3
CSNK2A1 = tested on: CSNK2A1
CSNK2A2 = tested on: CSNK2A2
CTK = tested on: T1, CTK
T1 construct: gene MATK

DAPK1 = tested on: DAPK1
DAPK2 = tested on: DAPK2
DAPK3 = tested on: DAPK3
DCAMKL1 = tested on: T2, DCAMKL1
T2 construct: gene DCLK1

DCAMKL2 = tested on: T3, DCAMKL2
T3 construct: gene DCLK2

DCAMKL3 = tested on: T4, DCAMKL3
T4 construct: gene DCLK3

DDR1 = tested on: DDR1
DDR2 = tested on: DDR2
DLK = tested on: T5, DLK
T5 construct: gene MAP3K12
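Note: KINOMEscan kinase panel screen.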

Row | Compound | %Inh (CSK) [%] | %Inh (CSNK1A1L) [%] | %Inh (CSNK1A1) [%] | %Inh (CSNK1D) [%] | %Inh (CSNK1E) [%] | %Inh (CSNK1G1) [%] | %Inh (CSNK1G2) [%] | %Inh (CSNK1G3) [%] | %Inh (CSNK2A1) [%] | %Inh (CSNK2A2) [%] | %Inh (CTK) [%] | %Inh (DAPK1) [%] | %Inh (DAPK2) [%] | %Inh (DAPK3) [%] | %Inh (DCAMKL1) [%] | %Inh (DCAMKL2) [%] | %Inh (DCAMKL3) [%] | %Inh (DDR1) [%] | %Inh (DDR2) [%] | %Inh (DLK) [%]
1 | COc1cccc(C2=C(Nc3cc(Cl)c(O)c(Cl)c3)C(=O)NC2=O)c1 [SB-390767] | 0 | 5 | 0 | 13 | 24 | 100 | 0 | 25 | 0 | 0 | 10 | 0 | 0 | 17 | 11 | 0 | 26 | 96.1 | 18 | 0
2 | COC(=O)c1cccc(NC(=O)NC2CCN(c3ccnc(Nc4ccc(OC)cc4)n3)C2)c1 (centres unmarked) [GSK1379746] | 0 | 0 | 0 | 21 | 35 | 0 | 0 | 26 | 0 | 0 | 0 | 0 | 0 | 0 | 8 | 0 | 0 | 11 | 46 | 35
3 | Nc1nccc(-c2c(-c3ccc(F)cc3)ncn2C2CCN(Cc3ccccc3)CC2)n1 [SB-219980] | 0 | 49 | 95.1 | 94.1 | 99.4 | 0 | 0 | 0 | 0 | 6 | 11 | 0 | 0 | 0 | 0 | 0 | 13 | 86 | 74 | 0
4 | COc1ccc(Nc2nccc(N3CCC(NC(=O)c4cc5ccccc5s4)C3)n2)cc1 (centres unmarked) [GSK1379738] | 2 | 2 | 0 | 9 | 34 | 0 | 0 | 17 | 5 | 0 | 0 | 0 | 0 | 25 | 14 | 0 | 0 | 80 | 23 | 28
5 | Nc1ncnc2occ(-c3ccc4c(c3)CCN4C(=O)Cc3cc(F)ccc3F)c12 [GSK2645446] | 0 | 1 | 1 | 0 | 30 | 4 | 0 | 38 | 0 | 11 | 0 | 0 | 0 | 0 | 10 | 0 | 0 | 0 | 25 | 8
6 | CC(=O)c1c(C)c2cnc(Nc3ccn(C)n3)nc2n(C2CCCC2)c1=O | 1 | 0 | 3 | 0 | 0 | 0 | 0 | 16 | 56 | 50 | 0 | 0 | 0 | 3 | 0 | 100 | 0 | 0 | 0 | 64
7 | Cc1ccc(NC(=O)c2ccc(Cl)cc2)cc1-c1ccc(C(=O)Nc2ccncc2)cc1 [GSK1398467] | 0 | 14 | 0 | 18 | 11 | 8 | 9 | 22 | 0 | 0 | 0 | 12 | 0 | 34 | 3 | 0 | 0 | 89 | 36 | 0
8 | Cc1c(Cn2c3ccccc3n3c(=O)cc(N4CCOCC4)nc23)cccc1C(F)(F)F [GSK2306394] | 0 | 0 | 19 | 10 | 12 | 9 | 43 | 17 | 6 | 14 | 10 | 12 | 4 | 0 | 0 | 0 | 0 | 19 | 0 | 0
9 | Cc1c(Cn2c(C)c(C)n3c(=O)cc(N4CCOCC4)nc23)cccc1C(F)(F)F [GSK2328680] | 0 | 10 | 0 | 24 | 20 | 0 | 0 | 21 | 2 | 5 | 0 | 0 | 0 | 3 | 0 | 21 | 5 | 0 | 11 | 14
10 | CC(=O)c1c(C)c2cnc(Nc3ccc(N4CCNCC4)cn3)nc2n(C2CCCC2)c1=O | 0 | 0 | 24 | 8 | 99.9 | 0 | 0 | 0 | 0 | 13 | 0 | 0 | 13 | 6 | 0 | 0 | 0 | 0 | 0 | 0
